# Measurements from the supplement of paper PMC10849652.
# Of roughly 7,900 targets only a part is listed; those with a hit were picked by preference. About 0.6% of all pairs of compound and target were hits.
# Compound: COc1cc2nc(-c3cc(F)ccc3O)nc(N[C@@H]3CNC[C@H]3C(C)(C)O)c2cc1OC
# Experiment: log2 fold change, soluble protein after heating vs DMSO (PISA); higher = thermal stabilisation; K562 cells, 10 uM, 30 min; active = over 0.2 and 3.5 SD of the protein, either way, in both replicates (recomputed)
# In short: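 K562 cells at 2×10^6 cells/mL were exposed to 10 μM compound for 30 min, then aliquots were heated for 3 min across 48°C-58°C, pooled, and extracted in PBS containing 0.5% NP-40 at 4°C. The supernatant after 21,000xg for 90 min was taken as soluble protein and measured by TMTpro 16plex LC-MS/MS with channel sums equalised. Thermal stability is reported relative to control samples, with values from duplicates. Fold changes are given on a log2 scale.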
# UniProt Q8WV07, sequence (Q8WV07 whole entry, looked up): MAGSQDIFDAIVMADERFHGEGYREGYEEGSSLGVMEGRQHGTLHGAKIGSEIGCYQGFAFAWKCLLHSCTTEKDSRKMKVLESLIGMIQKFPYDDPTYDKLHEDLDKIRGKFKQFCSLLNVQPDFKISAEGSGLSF
# UniProt Q13123, sequence (Q13123 whole entry, looked up): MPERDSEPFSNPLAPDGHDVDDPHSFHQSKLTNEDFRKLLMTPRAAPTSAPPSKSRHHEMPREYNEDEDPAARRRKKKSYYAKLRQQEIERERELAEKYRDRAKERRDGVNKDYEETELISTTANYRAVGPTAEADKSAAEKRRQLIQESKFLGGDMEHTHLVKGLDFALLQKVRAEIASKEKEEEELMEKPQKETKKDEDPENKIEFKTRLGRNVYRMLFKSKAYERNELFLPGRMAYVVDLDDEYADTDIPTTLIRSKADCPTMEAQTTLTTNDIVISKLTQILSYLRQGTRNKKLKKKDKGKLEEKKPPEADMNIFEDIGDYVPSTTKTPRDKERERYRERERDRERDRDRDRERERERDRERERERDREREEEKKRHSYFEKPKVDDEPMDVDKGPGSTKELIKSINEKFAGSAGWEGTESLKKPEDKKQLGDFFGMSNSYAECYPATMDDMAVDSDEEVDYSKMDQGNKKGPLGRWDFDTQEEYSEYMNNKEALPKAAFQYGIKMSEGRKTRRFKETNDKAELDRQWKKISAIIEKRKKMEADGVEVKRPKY
# UniProt Q96LU5, sequence (Q96LU5 whole entry, looked up): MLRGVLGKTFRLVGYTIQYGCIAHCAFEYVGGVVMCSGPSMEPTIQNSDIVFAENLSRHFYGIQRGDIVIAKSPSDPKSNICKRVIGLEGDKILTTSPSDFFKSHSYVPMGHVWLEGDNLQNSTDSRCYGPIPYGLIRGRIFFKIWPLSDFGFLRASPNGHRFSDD
# UniProt P32019, sequence (P32019 whole entry, looked up): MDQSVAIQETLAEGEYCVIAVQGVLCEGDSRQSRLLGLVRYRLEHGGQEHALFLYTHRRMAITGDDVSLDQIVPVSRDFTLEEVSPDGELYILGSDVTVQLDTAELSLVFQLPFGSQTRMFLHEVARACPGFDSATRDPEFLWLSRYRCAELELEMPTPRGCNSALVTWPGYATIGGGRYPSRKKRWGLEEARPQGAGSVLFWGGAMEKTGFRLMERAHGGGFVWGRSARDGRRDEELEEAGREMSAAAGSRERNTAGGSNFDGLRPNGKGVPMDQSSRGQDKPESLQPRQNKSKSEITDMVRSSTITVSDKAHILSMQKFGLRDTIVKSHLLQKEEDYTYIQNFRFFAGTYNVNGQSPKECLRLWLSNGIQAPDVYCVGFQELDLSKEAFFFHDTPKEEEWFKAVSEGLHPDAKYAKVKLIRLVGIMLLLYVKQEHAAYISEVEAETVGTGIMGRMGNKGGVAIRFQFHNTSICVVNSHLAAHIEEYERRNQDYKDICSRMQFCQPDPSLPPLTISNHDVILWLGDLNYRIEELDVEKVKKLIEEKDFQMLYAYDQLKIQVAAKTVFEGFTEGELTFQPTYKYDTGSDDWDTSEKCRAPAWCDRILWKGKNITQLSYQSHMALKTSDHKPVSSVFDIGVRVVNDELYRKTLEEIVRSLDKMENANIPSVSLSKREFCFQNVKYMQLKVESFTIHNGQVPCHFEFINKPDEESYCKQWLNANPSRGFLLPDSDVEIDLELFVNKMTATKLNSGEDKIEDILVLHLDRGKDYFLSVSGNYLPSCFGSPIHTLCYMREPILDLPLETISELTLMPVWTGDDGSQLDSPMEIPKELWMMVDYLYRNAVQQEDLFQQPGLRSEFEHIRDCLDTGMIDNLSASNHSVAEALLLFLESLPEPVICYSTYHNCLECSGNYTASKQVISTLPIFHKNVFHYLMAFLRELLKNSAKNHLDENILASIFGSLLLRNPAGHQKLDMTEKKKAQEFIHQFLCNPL
# UniProt O94829, sequence (O94829 whole entry, looked up): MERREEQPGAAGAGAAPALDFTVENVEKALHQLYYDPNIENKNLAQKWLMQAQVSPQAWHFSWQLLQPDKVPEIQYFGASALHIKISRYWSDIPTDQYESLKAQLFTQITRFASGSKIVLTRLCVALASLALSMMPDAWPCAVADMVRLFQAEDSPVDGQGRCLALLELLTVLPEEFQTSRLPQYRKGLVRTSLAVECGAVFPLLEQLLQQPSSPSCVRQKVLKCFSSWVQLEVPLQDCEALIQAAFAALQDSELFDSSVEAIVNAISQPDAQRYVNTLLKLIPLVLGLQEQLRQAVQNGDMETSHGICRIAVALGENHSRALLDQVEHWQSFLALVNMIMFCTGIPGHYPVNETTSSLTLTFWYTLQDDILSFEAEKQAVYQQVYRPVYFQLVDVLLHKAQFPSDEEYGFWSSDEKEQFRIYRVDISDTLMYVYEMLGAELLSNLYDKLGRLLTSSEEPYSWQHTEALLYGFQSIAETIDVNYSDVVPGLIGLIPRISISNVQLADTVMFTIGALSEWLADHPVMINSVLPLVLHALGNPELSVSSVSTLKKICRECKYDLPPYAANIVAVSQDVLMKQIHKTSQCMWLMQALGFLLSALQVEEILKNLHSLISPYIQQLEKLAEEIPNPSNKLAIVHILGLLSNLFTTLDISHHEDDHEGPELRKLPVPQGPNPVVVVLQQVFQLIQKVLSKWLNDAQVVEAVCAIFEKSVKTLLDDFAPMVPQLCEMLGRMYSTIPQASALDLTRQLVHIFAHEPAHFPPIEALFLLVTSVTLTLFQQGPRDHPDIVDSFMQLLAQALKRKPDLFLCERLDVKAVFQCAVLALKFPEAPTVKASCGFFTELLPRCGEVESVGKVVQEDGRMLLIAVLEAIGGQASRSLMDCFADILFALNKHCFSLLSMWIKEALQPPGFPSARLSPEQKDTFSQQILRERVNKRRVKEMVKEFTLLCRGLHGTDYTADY
# UniProt Q9H6K1, sequence (Q9H6K1 whole entry, looked up): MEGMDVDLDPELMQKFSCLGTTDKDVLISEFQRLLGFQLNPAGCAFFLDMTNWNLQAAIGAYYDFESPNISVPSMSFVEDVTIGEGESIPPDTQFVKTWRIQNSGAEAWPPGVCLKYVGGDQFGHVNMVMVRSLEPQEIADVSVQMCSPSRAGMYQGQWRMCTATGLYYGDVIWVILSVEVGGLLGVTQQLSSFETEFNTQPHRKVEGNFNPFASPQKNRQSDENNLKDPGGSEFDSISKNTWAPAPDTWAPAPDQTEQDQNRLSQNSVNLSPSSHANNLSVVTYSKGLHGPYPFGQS
# UniProt Q03252, sequence (Q03252 whole entry, looked up): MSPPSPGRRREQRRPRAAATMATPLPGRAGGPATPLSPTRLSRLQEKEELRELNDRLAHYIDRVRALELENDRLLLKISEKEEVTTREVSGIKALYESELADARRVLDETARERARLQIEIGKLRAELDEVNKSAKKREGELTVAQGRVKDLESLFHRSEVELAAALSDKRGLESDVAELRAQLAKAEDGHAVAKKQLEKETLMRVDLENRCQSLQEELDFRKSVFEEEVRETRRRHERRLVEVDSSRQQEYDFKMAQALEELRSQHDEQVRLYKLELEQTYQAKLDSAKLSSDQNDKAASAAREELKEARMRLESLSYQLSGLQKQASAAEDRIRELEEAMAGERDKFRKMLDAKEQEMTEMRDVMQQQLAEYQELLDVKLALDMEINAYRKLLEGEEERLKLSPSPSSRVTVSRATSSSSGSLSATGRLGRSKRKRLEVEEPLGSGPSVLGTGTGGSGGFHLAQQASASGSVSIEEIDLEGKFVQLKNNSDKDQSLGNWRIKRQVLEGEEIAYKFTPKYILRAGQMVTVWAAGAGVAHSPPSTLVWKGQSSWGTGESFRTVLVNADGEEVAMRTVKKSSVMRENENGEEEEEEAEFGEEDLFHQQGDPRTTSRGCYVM
# UniProt Q13422, sequence (Q13422 whole entry, looked up): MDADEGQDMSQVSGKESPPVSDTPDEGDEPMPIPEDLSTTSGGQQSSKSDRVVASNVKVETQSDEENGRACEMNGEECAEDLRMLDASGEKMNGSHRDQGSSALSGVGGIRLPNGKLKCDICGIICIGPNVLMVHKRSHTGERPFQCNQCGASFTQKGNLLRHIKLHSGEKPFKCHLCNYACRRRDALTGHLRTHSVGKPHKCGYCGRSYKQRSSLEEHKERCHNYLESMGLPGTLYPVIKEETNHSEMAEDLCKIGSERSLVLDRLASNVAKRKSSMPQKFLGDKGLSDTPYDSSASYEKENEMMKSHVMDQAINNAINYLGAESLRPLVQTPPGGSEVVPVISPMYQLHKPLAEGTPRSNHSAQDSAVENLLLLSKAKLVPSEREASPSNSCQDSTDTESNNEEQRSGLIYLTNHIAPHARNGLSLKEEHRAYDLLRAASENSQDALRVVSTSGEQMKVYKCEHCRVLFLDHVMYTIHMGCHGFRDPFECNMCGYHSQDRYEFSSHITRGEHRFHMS
# UniProt Q9NVC6, sequence (Q9NVC6 whole entry, looked up): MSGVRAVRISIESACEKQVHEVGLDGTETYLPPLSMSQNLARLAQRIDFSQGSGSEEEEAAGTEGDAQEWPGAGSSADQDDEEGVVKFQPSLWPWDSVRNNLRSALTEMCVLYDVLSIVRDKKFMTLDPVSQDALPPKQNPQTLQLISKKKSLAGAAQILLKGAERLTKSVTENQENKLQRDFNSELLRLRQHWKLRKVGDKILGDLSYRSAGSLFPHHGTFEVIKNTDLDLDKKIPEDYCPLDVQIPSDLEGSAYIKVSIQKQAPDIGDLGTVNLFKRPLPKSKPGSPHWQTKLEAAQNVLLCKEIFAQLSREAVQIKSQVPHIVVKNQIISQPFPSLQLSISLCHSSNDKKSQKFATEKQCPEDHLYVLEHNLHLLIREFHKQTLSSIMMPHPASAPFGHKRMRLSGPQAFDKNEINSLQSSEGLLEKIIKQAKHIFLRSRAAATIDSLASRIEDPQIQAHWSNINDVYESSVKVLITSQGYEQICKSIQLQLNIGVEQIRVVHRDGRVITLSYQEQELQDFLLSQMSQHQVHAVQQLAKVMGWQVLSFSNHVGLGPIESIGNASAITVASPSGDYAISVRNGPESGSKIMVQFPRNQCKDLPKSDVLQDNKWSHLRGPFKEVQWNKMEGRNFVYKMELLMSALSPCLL
row,Target,log2 fold change
1,LTV1 (UniProt Q96GA3),0.022 (inactive)
2,LMNB1 (UniProt P20700),-0.09 (inactive)
3,LNPK (UniProt Q9C0E8),0.001 (inactive)
4,LDAH isoform 2 (UniProt Q9H6V9),-0.517 (active)
5,IL27RA (UniProt Q6UWB1),0.047 (inactive)
6,KIF2C (UniProt Q99661),0.09 (inactive)
7,LAMP2 (UniProt P13473),-0.012 (inactive)
8,LMNB2 (UniProt Q03252),-0.005 (inactive)
9,MAP1LC3B2 (UniProt A6NCE7),-0.032 (inactive)
10,METAP1D (UniProt Q6UB28),0.021 (inactive)
11,LIMD1 (UniProt Q9UGP4),0 (inactive)
12,MED17 (UniProt Q9NVC6),0.044 (inactive)
13,KIF3A (UniProt Q9Y496),0.137 (inactive)
14,IKZF1 (UniProt Q13422),0.01 (inactive)
15,KSR1 (UniProt Q8IVT5),-0.329 (inactive)
16,MAIP1 (UniProt Q8WWC4),-0.088 (inactive)
17,LPGAT1 (UniProt Q92604),-0.082 (inactive)
18,LTO1 (UniProt Q8WV07),0.036 (inactive)
19,LARP4 isoform 4 (UniProt Q71RC2),-0.159 (inactive)
20,IMMP1L (UniProt Q96LU5),0.005 (inactive)

row,Target,log2 fold change
1,LRBA (UniProt P50851),0.029 (inactive)
2,LMBRD2 (UniProt Q68DH5),0.025 (inactive)
3,MAP2K2 (UniProt P36507),-0.011 (inactive)
4,ITM2B (UniProt Q9Y287),-0.037 (inactive)
5,IPO13 (UniProt O94829),-0.024 (inactive)
6,ILRUN (UniProt Q9H6K1),-0.002 (inactive)
7,IRF2BPL (UniProt Q9H1B7),0.015 (inactive)
8,LDLR (UniProt P01130),-0.017 (inactive)
9,LUC7L3 (UniProt O95232),0.021 (inactive)
10,MAP2K7 isoform 4 (UniProt O14733),0.019 (inactive)
11,MDC1 (UniProt Q14676),-0.01 (inactive)
12,MAP2K1 (UniProt Q02750),0.02 (inactive)
13,MARK3 (UniProt P27448),-0.219 (inactive)
14,KIF21A isoform 4 (UniProt Q7Z4S6),0.163 (inactive)
15,LEMD3 (UniProt Q9Y2U8),-0.001 (inactive)
16,KDM5D isoform 3 (UniProt Q9BY66),0.045 (inactive)
17,IK (UniProt Q13123),0.07 (inactive)
18,KLC2 (UniProt Q9H0B6),-0.133 (inactive)
19,INPP5B (UniProt P32019),0.052 (inactive)
